Test results reported in PubChem BioAssay.
Results filed as inconclusive are left out. Activity calls are given as the source filed them. Unless noted, no stated cut-off is given here; in the data, active means inhibition above about 30%; inactive means the rest.

How the values were obtained:
[1] = reduced viability of SK-BR-3 breast cancer cells – cell-based, 24 h, human, pilot screen (AID 572;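 active means viability at or below 10% of carrier control in both of two separate runs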;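 further: compound exposure lasted between 18 and 24 h rather than exactly 24 h; 100% = carrier-treated control wells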); conditions: SK-BR-3 viability, CellTiter-Glo luminescence, at 10 µM, stronger effect = lower value
[2] = HUVEC growth inhibition – cell-based, human, primary screen (AID 575;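 active means viability at or below 30% in both replicate assays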;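 further: 100% = median of untreated cell wells with 0.1% DMSO on each plate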); conditions: HUVEC proliferation, CellTiter-Glo luminescence, 72 h; at 10 µM; stronger effect = lower value
[3] = H69AR cell proliferation blockers – human, duplicate replicates, primary screen (AID 580;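 active means viability at or under a set limit in both replicates, limit being median viability minus 3 SD, cut at about 48% in these data, passing the limit was not always enough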;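 further: 100% = mean luminescence of untreated wells and 0% = no signal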); conditions: H69AR lung tumor cells viability, ATP luminescence, 72 h; at 10 µM; stronger effect = lower value
[4] = MRP1 drug-resistance reversers in H69AR cells – cell-based, doxorubicin co-treatment, pilot screen (AID 601;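 active means viability loss from added drug above about 55%, and viability with drug at most 40%, in both replicates, limit read from the data, passing the limit was not always enough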); conditions: CellTiter-Glo, 72 h, at 10 µM; for differential viability (reversal): stronger effect = higher value
[5] = yeast transport mutant growth inhibition pilot in 384-well plates, post-Golgi transport modulator project (AID 636; in the data active means inhibition above about 31%); conditions: absorbance 615 nm, about 18 h, stronger effect = higher value
[6] = growth suppression of yeast trafficking mutant, preliminary HTS, modulators of trafficking downstream of Golgi apparatus project, 1536-format plate, OD 615 nm (AID 637); conditions: yeast transport mutant growth, absorbance 615 nm, 18 h; stronger effect = higher value
[7] = S. cerevisiae growth inhibition in permissive medium (OD615), pilot counter-assay for S. cerevisiae lifespan shortening project, permissive growth control (AID 705;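 active means growth inhibition above 25% in both replicates, a cutoff set 3 SD above the mean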); conditions: OD615, 24 h, at 10 µM, stronger effect = higher value
[8] = S. cerevisiae growth inhibition in restrictive medium, OD615, pilot screen, restrictive growth control, yeast lifespan reduction project (AID 706;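 active means growth inhibition above a set limit, 3 SD over mean compound inhibition, in both replicates, cut at about 43% in these data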;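 further: modified DeaD lifespan yeast strain shifted to restrictive glucose medium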); conditions: OD615, 48 h, at 10 µM, stronger effect = higher value
[9] = doxorubicin toxicity protection in MRP-1 cells – H69AR cells, CellTiter-Glo, duplicate, MRP-1 activator project, pilot screen (AID 807;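 active means viability increase at or above a cutoff of the median across tested compounds plus 3 SD, cut at about 8.5% in these data, passing the limit was not always enough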;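 further: compound pretreatment 18-22 h then 72 h combined with doxorubicin; 0% = doxorubicin alone and 100% = vehicle without doxorubicin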); conditions: H69AR viability with doxorubicin, CellTiter-Glo luminescence; at 10 µM; stronger effect = higher value
[10] = viability of HCT116 without oncogenic beta-catenin – human colon tumor cells, pilot screen (AID 823;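 active means cell viability at or below a set limit in both duplicate runs, the limit being the all-compound median minus 4 SD, cut at about 23% in these data, passing the limit was not always enough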;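 further: 0% = wells killed by 20 µM Hyamine and 100% = untreated DMSO cell wells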); conditions: HCT116 beta-catenin knockout viability, CellTiter-Glo, 60 h; at 10 µM; stronger effect = lower value
[11] = viability of PTEN-null HCT116 cells – cell-based, HCT116 clonal line, CellTiter-Glo, pilot screen (AID 824;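 active means viability at or below 27.92% in each of two runs, the all-compound median minus 4 SD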;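 further: 0% = 20 µM Hyamine control and 100% = vehicle cell control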); conditions: HCT116 PTEN-deleted viability, 60 h, at 10 µM, stronger effect = lower value
[12] = RAM pathway blockade in budding yeast – dse1pr::URA3 reporter, 5-FOA selection, pilot screen (AID 869;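 active means inhibition over a set limit, the all-compound mean plus 3 SD, in both replicate runs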;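 further: 0% = DMSO wells with no growth and 100% = 10 µM 1-NA-PP1 with full growth; RAM network block rescues cells from 5-FOA so hits raise OD615 growth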); conditions: S. cerevisiae dse1pr::URA3 5-FOA growth, OD615, 2 d; at 10 µM; stronger effect = higher value; strain carries analog-sensitive mutant Cbk1 kinase
[13] = RAM signaling pathway blockade in yeast – S. cerevisiae, Pdr1DBD-CYC8 efflux-inhibited sensitized strain, primary screen (AID 1298;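 active means RAM network inhibition above 8.4% in each of two replicates, 3 SD over the compound average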;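 further: 0% = DMSO untreated cells without growth and 100% = 10 µM 1-NA-PP1 full growth; higher means more yeast growth rescued from 5-FOA killing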); conditions: S. cerevisiae cbk1-as DSE1-URA3 strain, 5-FOA growth OD615, 2 d; at 50 µM; stronger effect = higher value
[14] = Her2 expression decrease, cell viability multiplex – SKBR3 breast tumor cells, AlphaScreen, ATP viability, primary screen (AID 461;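 active means Her2 level under about 52% in both replicate screens, with viability over 70% of control, limit read from the data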;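 on Her2 level: lower value means less Her2 protein in the cells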;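 on viability: percent of carrier control wells set as 100% viability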); conditions: SKBR3 Her2 protein level, 18-24 h, measured here: SKBR3 viability, ATP luminescence, at 10 µM
[15] = target: Receptor tyrosine-protein kinase erbB-2 (Homo sapiens) (UniProt P04626); experiment: as above; conditions: 18-24 h, at 10 µM, stronger effect = lower value
Receptor tyrosine-protein kinase erbB-2 (Homo sapiens), sequence (P04626 whole entry, looked up): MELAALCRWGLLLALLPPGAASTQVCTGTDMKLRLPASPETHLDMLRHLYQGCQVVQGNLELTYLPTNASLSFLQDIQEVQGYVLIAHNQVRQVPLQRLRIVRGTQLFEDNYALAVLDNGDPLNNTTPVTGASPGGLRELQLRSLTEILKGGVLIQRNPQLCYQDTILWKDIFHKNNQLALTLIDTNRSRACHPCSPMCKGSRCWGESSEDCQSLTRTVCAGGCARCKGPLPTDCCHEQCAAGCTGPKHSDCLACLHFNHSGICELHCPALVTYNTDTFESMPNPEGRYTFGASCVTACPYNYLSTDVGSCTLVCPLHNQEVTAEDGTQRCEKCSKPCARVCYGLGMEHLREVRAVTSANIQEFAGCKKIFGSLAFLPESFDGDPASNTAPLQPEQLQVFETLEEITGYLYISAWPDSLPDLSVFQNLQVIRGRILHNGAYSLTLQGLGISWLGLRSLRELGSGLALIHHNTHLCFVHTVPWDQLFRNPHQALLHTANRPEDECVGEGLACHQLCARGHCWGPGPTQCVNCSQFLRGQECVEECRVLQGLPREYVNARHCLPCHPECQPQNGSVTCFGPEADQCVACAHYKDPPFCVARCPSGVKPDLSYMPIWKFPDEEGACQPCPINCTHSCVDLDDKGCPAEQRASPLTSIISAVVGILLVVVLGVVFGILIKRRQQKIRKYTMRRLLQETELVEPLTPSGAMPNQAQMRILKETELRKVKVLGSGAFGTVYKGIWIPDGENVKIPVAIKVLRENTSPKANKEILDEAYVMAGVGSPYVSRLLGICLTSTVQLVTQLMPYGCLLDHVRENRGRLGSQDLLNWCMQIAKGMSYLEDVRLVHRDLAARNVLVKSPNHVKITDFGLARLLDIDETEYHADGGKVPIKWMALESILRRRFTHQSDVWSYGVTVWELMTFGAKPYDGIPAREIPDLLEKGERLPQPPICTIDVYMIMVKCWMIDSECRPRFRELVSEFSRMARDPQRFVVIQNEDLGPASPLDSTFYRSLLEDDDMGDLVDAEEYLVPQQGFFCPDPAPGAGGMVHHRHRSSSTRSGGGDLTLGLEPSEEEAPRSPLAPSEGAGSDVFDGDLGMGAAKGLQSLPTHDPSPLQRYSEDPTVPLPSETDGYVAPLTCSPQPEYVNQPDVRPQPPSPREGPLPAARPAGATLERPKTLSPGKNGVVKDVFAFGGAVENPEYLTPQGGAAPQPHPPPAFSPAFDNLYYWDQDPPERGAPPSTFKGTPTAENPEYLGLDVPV

[16] = H69AR cells + 2 uM doxorubicin, measured here: viability with 2 uM doxorubicin, stronger effect = lower value
[17] = H69AR cells, compound alone cytotoxicity

| Structure (SMILES) | viability [1] | viability [2] | viability [3] | differential viability (reversal) ([4]; H69AR cells + 2 uM doxorubicin) | viability [4, 16] | viability [4, 17] | inhibition [5] | inhibition [6] | growth inhibition [7] | growth inhibition [8] | viability increase [9] | viability [10] | viability [11] | inhibition [12] | RAM network inhibition [13] | viability [14] | Her2 level [15] |
| --- | --- | --- | --- | --- | --- | --- | --- | --- | --- | --- | --- | --- | --- | --- | --- | --- | --- |
| CCOc1ccc(NS(=O)(=O)c2cc(Cl)ccc2OC)cc1 | 102% (inactive) | 91% (inactive) | 70.8% (inactive) | -22.1% (inactive) | 92.9% | 70.8% | -6.93% (inactive) | -5.09% (inactive) | -10.7% (inactive) | -13.3% (inactive) | -2.64% (inactive) | 75.1% (inactive) | 76.2% (inactive) | 0.335% (inactive) | 0.17% (inactive) |  |  |
| O=C(Nc1nc(-c2ccncc2)cs1)C1COc2ccccc2O1 (stereo unspecified) | 83.5% (inactive) | 67.2% (inactive) |  | 4.21% (inactive) | 60.6% | 64.8% | 0.51% (inactive) | -8% (inactive) |  | 33.5% (inactive) | -5.71% (inactive) | 85.3% (inactive) | 83.9% (inactive) | 0.095% (inactive) | 7.12% (inactive) | 83.5% | 99.5% (inactive) |
| COc1ccc(N2CCN(C(=O)CSc3ccccc3)CC2)cc1 | 113% (inactive) | 103% (inactive) | 95.5% (inactive) | 12.5% (inactive) | 83% | 95.5% | -8.13% (inactive) | -2.18% (inactive) | 3.53% (inactive) | 11.6% (inactive) | -3.92% (inactive) | 93.2% (inactive) | 85.9% (inactive) | 1.16% (inactive) | 3.22% (inactive) |  |  |
| Cc1ccc(S(=O)(=O)N(CC(=O)N2CCC(C(N)=O)CC2)Cc2ccc(F)cc2)cc1 | 93% (inactive) | 110% (inactive) | 100% (inactive) | 11.3% (inactive) | 88.8% | 100% | -3.87% (inactive) | -3.45% (inactive) | -1.11% (inactive) | 2.36% (inactive) | -2.26% (inactive) | 97.5% (inactive) | 87.2% (inactive) | -0.07% (inactive) | 1.49% (inactive) |  |  |
| Cc1cc(C)c2c(=O)n(CC(=O)NCCCN3CCOCC3)sc2n1 | 98% (inactive) | 64.1% (inactive) |  | 4.36% (inactive) | 35.5% | 39.8% | -4.53% (inactive) | -2.67% (inactive) | 4.33% (inactive) | 0.575% (inactive) | -4.85% (inactive) |  | 56.5% (inactive) | 1.51% (inactive) | 3.11% (inactive) | 98% | 89.5% (inactive) |
| Cc1cc(/C=N/n2cnnc2)c(C)n1-c1cccc(Cl)c1 | 84% (inactive) |  | 86.4% (inactive) | 20.5% (inactive) | 65.9% | 86.4% | -5.26% (inactive) | 3.83% (inactive) | -2% (inactive) | 22.7% (inactive) | -3.15% (inactive) | 83.7% (inactive) | 73.2% (inactive) | 2.75% (inactive) | 2.81% (inactive) | 84% | 92% (inactive) |
| Cc1ccc(C)c(N2CCN(CCCNC(=O)Cn3cc4c(n3)CCC(C)C4)CC2)c1 (stereo unspecified) | 90.5% (inactive) |  | 26.6% (active) | -20.3% (inactive) | 46.9% | 26.6% | -1.54% (inactive) | -2.83% (inactive) | 6.12% (inactive) | 10.4% (inactive) | -6.04% (inactive) | 1.61% (active) | 2.81% (active) | 1.44% (inactive) | 0.11% (inactive) | 90.5% | 78% (inactive) |
| COc1ccc(CCn2c(-c3ccco3)nc3ccccc3c2=O)cc1OC | 73% (inactive) | 84.3% (inactive) |  | -29.2% (inactive) | 82.1% | 52.8% | -5.95% (inactive) | -0.49% (inactive) | -7.24% (inactive) | -21.7% (inactive) | -3.68% (inactive) | 54.5% (inactive) | 57.1% (inactive) | 0.935% (inactive) | 5.3% (inactive) | 73% | 89% (inactive) |
| CCN(CC)S(=O)(=O)c1ccc2c(c1)nc(SCn1nnc3ccccc3c1=O)n2CC | 74% (inactive) | 81.1% (inactive) | 83.2% (inactive) | 8.64% (inactive) | 74.6% | 83.2% | -4.93% (inactive) | -2.36% (inactive) | -1.67% (inactive) | -5.42% (inactive) | 2.88% (inactive) | 90.7% (inactive) | 103% (inactive) | 2.54% (inactive) | 7.57% (inactive) |  |  |
| COc1ccccc1S(=O)(=O)Cc1ccc(C(=O)NCCN2CCCCCC2)o1 |  | 97.5% (inactive) | 102% (inactive) | 11.8% (inactive) | 90% | 102% | -0.9% (inactive) | -1.33% (inactive) | 2.4% (inactive) | -14.5% (inactive) | -2.82% (inactive) | 104% (inactive) | 104% (inactive) | 1.38% (inactive) | 7.66% (inactive) | 71% | 102% (inactive) |
| OC1(c2cccc(C(F)(F)F)c2)CCN(c2ccc(-c3ccccc3)nn2)CC1 | 71.5% (inactive) | 86.4% (inactive) |  | -2.92% (inactive) | 61.9% | 59% | 0.27% (inactive) | 0.98% (inactive) | -3.31% (inactive) | -9.3% (inactive) | -8.34% (inactive) | 10.7% (active) | 46.8% (inactive) | 1.11% (inactive) | 5.46% (inactive) | 71.5% | 78.5% (inactive) |
| Cc1nc2ccccc2c2oc(C(=O)NCC3COc4ccccc4O3)cc12 (stereo unspecified) | 103% (inactive) |  | 88.4% (inactive) | 0.085% (inactive) | 88.3% | 88.4% | 0.13% (inactive) | 6.33% (inactive) | -0.145% (inactive) | -3.1% (inactive) | -1.89% (inactive) | 61.2% (inactive) | 70.8% (inactive) | 1.69% (inactive) | 3.41% (inactive) | 103% | 58.5% (inactive) |
| CN(C)c1ccc(C(=O)Nc2nnc(-c3ccc(Cl)cc3)o2)cc1 | 92% (inactive) | 13.4% (active) |  | -33.4% (inactive) | 81.2% | 47.8% | 29.9% (inactive) | 21.5% (inactive) | 5.56% (inactive) | -19.4% (inactive) | -3.93% (inactive) | 26.8% (inactive) | 25.2% (active) | 1.5% (inactive) | 2.45% (inactive) | 92% | 75.5% (inactive) |
| Cn1c(=O)oc2cc(S(=O)(=O)N3CCN(c4ccccn4)CC3)ccc21 | 88.5% (inactive) |  | 73.8% (inactive) | 0.275% (inactive) | 73.5% | 73.8% | 0.26% (inactive) | -3.67% (inactive) | -8.03% (inactive) | -3.75% (inactive) | -5.33% (inactive) | 66% (inactive) | 69.4% (inactive) | 1.97% (inactive) | 5.16% (inactive) | 88.5% | 91.5% (inactive) |
| O=C(/C=C/N1CCOCC1)c1ccc(-c2ccccc2)cc1 | 104% (inactive) | 81.8% (inactive) | 89.5% (inactive) | 7.73% (inactive) | 81.8% | 89.5% | -5.07% (inactive) | -2% (inactive) | 99.4% (active) | 100% (active) | -1.77% (inactive) | 88.4% (inactive) | 80.6% (inactive) | -0.475% (inactive) | -1.36% (inactive) |  |  |
| O=C(Cn1c(=O)sc2ccccc21)NCCOc1ccccc1F | 102% (inactive) | 108% (inactive) | 99.4% (inactive) | 13.6% (inactive) | 85.8% | 99.4% | -1.82% (inactive) | -6.23% (inactive) | 7.09% (inactive) | 11.1% (inactive) | -0.76% (inactive) | 108% (inactive) | 98.4% (inactive) | 1.38% (inactive) | 10.5% (inactive) |  |  |
| COc1ccc(C2C(C(=O)Nc3cccnc3)=C(C)Nc3nc(-c4cccs4)nn32)cc1OC (stereo unspecified) |  | 90.5% (inactive) | 87.8% (inactive) | 12.1% (inactive) | 75.7% | 87.8% | 1.2% (inactive) | -6.17% (inactive) | -9.82% (inactive) | -8.04% (inactive) | -1.12% (inactive) | 106% (inactive) | 95.6% (inactive) | -0.09% (inactive) | -1.11% (inactive) | 59% | 94.5% (inactive) |
| CC1CCCCN1S(=O)(=O)c1ccc(NC(=O)c2cccs2)cc1 (stereo unspecified) | 73.5% (inactive) |  | 85.5% (inactive) | 1.84% (inactive) | 83.6% | 85.5% | -1.17% (inactive) | -13.2% (inactive) | -8.63% (inactive) | -13.5% (inactive) | -4.32% (inactive) | 76.2% (inactive) | 82% (inactive) | 1.48% (inactive) | 0.93% (inactive) | 73.5% | 83% (inactive) |
| Cn1c(C(=O)Nc2ccc3c(c2)OCO3)cc2c(=O)n(C)c3ccccc3c21 | 73% (inactive) | 72.6% (inactive) | 34.2% (active) | 7.56% (inactive) | 26.6% | 34.2% | -2.18% (inactive) | 2% (inactive) | -4.94% (inactive) | -3.57% (inactive) | -2.91% (inactive) | 92.4% (inactive) | 91.5% (inactive) | 3.22% (inactive) | 4.86% (inactive) |  |  |
| Cc1ccccc1Cn1nc(C)c(NC(=O)c2noc3c2CCc2ccccc2-3)c1C | 126% (inactive) |  | 98.4% (inactive) | 14% (inactive) | 84.4% | 98.4% | 5.77% (inactive) | -2.17% (inactive) | -6.68% (inactive) | 1.82% (inactive) | 10.6% (active) | 79.5% (inactive) | 85.2% (inactive) | 1.23% (inactive) | 6.54% (inactive) | 126% | 61% (inactive) |
